# Source: ChEMBL document CHEMBL3988442, “University of Dundee, Small-Polar-MMV Screening Library” (2021)
# About 440 (0.52%) of roughly 85,000 compounds showed an effect of 50% or more. For the sample, strong results were picked, then their nearest neighbours and some compounds at random.
# Experiment: In vitro enzyme assay to detect hydrolysis of chlorophenol red-beta-D-[…] directly proportional to the number of Toxoplasma stably expressing beta-galactosidase
# Type: functional, organism-based, Toxoplasma gondii
# Parameters: scale not given: in the data most compounds retested in dose-response had high values
compound,measurement,setting,value
O=C1NCCN(C(=O)c2ccc(Br)o2)C1c1cccs1 (configuration not stated),Percent Effect,50 µM,99.65%
CC(=O)N1CCN(c2ncnc3cc4c(cc23)OCCO4)CC1,Percent Effect,10 µM,56.5%
NCc1ccncc1OCC(F)(F)F,Percent Effect,50 µM,19.9%
Cc1ccc(-n2ncc3c2CCCC3N)cc1C (configuration not stated),Percent Effect,10 µM,16.25%
OCCNCCNCc1ccc(-c2ccccc2)o1,Percent Effect,50 µM,1.266%
Cc1cc(NC(=O)C(C)N(C)Cc2cc(C)on2)on1 (configuration not stated),Percent Effect,50 µM,5.589%
Cn1nccc1C(=O)NC1Cc2ccccc2C1,Percent Effect,50 µM,4.859%
COCCNC(=O)Nc1cc(Cl)ccc1OC,Percent Effect,50 µM,51.47%
CCN1CC(C(=O)Nc2ccc(Br)cn2)CC1=O (configuration not stated),Percent Effect,50 µM,-17.13%
Cc1cc(C(=O)NC(C)c2ccncc2)ncn1 (configuration not stated),Percent Effect,50 µM,8.375%
NC(c1ccccc1)C1(CO)CCC1 (configuration not stated),Percent Effect,50 µM,8.034%
Cc1nn(C)c(C)c1CC(=O)NCCc1ccccn1,Percent Effect,50 µM,-1.397%
CCN(CC)CCCNCC1CCOC(C)(C)C1 (configuration not stated),Percent Effect,10 µM,1.68%
Cc1ccc(C(=O)Nc2c(C(=O)N(C)C)nn(C)c2C)cc1C,Percent Effect,10 µM,61.35%
Cc1ccc([C@]2(O)CC[C@H]3CN(Cc4ccc(Cl)cc4Cl)C[C@H]32)nc1,Percent Effect,10 µM,8.934%
CCCc1nc2c(c(C)c(C)n2Cc2ccccn2)c(N)c1CC,Percent Effect,10 µM,74.72%
C=C/C=c1\c(=C/C)oc2c(NCc3ccccc3)nc(C)nc12,Percent Effect,10 µM,54.55%
CC(C)c1cc(NC(=O)c2ccncc2)[nH]n1,Percent Effect,10 µM,64.12%
CC(C)n1cccc1C(=O)NCCc1cncn1C,Percent Effect,50 µM,7.567%
Cc1ncc(CN2CCOC(c3ccc(-c4ccccc4F)cn3)C2)s1 (configuration not stated),Percent Effect,10 µM,56.75%
CC(C)COCC1CCNCC1,Percent Effect,50 µM,3.232%
CSCC(CCO)NC(=O)Nc1cccc(F)c1 (configuration not stated),Percent Effect,50 µM,-3.551%
C[C@@H]1CNC[C@H]1c1nc(-c2ccncc2)no1,Percent Effect,50 µM,1.432%
c1ccc(Nc2nccs2)nc1,Percent Effect,50 µM,-28.74%
O=c1cc(CN2CCOCC2)nc2sccn12,Percent Effect,50 µM,2.592%
COc1ccc(C(C)N(C)Cc2c(C(C)C)[nH]c3ncccc23)cc1 (configuration not stated),Percent Effect,10 µM,-0.3537%
Cc1nnc(SCC(=O)C(C)(C)C)[nH]1,Percent Effect,50 µM,12.7%
COCC(C)(CCO)NCc1c(C)noc1C (configuration not stated),Percent Effect,50 µM,-23.44%
COc1ccnc(N2CC[S+]([O-])CC2)n1,Percent Effect,50 µM,-6.202%
COc1ccc(CN)nc1,Percent Effect,50 µM,5.444%
c1cc(-c2cnccn2)cc(-c2ccn(CCN3CCCC3)n2)c1,Percent Effect,10 µM,1.269%
c1cc(SCCOCC2CCCO2)ccn1 (configuration not stated),Percent Effect,50 µM,73.14%
NC(=O)C1CCN(c2ncnc3ccsc23)CC1,Percent Effect,50 µM,0.8525%
CCn1ccnc1C1CCN(CC(=O)N(C)C)CC1,Percent Effect,50 µM,16.85%
O=C(NCCc1ccccn1)Nc1cn[nH]c1,Percent Effect,50 µM,-7.115%
CCn1c(NCc2ccc(OC)cc2)nc2c(C)nn(C)c2c1=O,Percent Effect,10 µM,69.56%
Cc1cc(F)ccc1N1CCC(N2C[C@@H](C)[C@@](C)(O)C2)CC1,Percent Effect,10 µM,24.01%
CCOc1ccc(NC(=O)NC2CCS(=O)(=O)C2)cc1 (configuration not stated),Percent Effect,50 µM,3.188%
Cc1cc(CNCc2c(C)nn(C)c2N2CCOCC2)no1,Percent Effect,10 µM,-17.93%
CCCN1CCC(C(N)=O)CC1,Percent Effect,50 µM,-22.14%
CC(C)(C(=O)N1CCOCC1)c1ccccc1,Percent Effect,50 µM,-4.463%
Cn1c(C(C)(C)N)nc2ccccc21,Percent Effect,50 µM,4.322%
CCn1ncnc1CN1CCC2(CCN(C)C2)CC1,Percent Effect,50 µM,28.33%
Cc1nc2c(c(NCCc3nc4c(s3)CCCC4)n1)CCNCC2,Percent Effect,10 µM,-0.699%
O=C(c1ccc2c(c1)OCO2)N1CCCC(n2cccn2)C1 (configuration not stated),Percent Effect,10 µM,8.443%
O=C(c1ccc(-c2ccc(O)nc2)s1)N1CCSCC1,Percent Effect,10 µM,61.48%
Nc1ccn(-c2ccc(C(F)(F)F)cn2)n1,Percent Effect,50 µM,9.315%
CC(N)CCNS(=O)(=O)c1ccccc1 (configuration not stated),Percent Effect,50 µM,-13.24%
CC(C)NC(=O)C1CN(C(=O)CCc2ccccc2)CC12CCOCC2 (configuration not stated),Percent Effect,10 µM,56.76%
CC(O)C(=O)Nc1ccc(Cl)c(OC(F)F)c1 (configuration not stated),Percent Effect,50 µM,-7.05%
Cc1nn(C)c(=O)c2nn(-c3ccc(F)cc3)c(C)c12,Percent Effect,10 µM,-17.45%
CNC(=O)Cc1cccs1,Percent Effect,50 µM,0.3815%
CC1(C)CCCN(C(=O)CCS(C)(=O)=O)CC1,Percent Effect,50 µM,-2.783%
NC(=O)CCSc1nc2ncccn2n1,Percent Effect,50 µM,-6.184%
CC1(C)CNCCC(=O)C1,Percent Effect,50 µM,-1.716%
COC(=O)CCN1CCNC(=O)C1c1cccs1 (configuration not stated),Percent Effect,50 µM,-1.577%
CCCn1nc(C)cc1NC(=O)N1CCCC(C#N)C1 (configuration not stated),Percent Effect,50 µM,-0.4936%
CN(C)CCCN(CCC#N)C(=O)c1ccccn1,Percent Effect,50 µM,5.806%
Cc1nc(C)c(C(=O)NCc2ncoc2C)s1,Percent Effect,50 µM,-1.836%
CC(=O)c1csc(C(=O)N2CCCC2C(C)(C)O)c1 (configuration not stated),Percent Effect,50 µM,-8.417%
CC(=O)Nc1cn[nH]c1,Percent Effect,50 µM,-20.18%
O=C(COc1ccc2c(c1)CCCC2=O)NCc1ccco1,Percent Effect,10 µM,-0.7551%
Cn1cc(CN2CCn3cc(Cn4cccn4)nc3C2)cn1.O=C(O)C(F)(F)F,Percent Effect,10 µM,96.45%
CS(=O)(=O)NCc1ccc(CN2CCCC2=O)cc1,Percent Effect,50 µM,69.78%
CCS(=O)(=O)N(CCc1cccs1)CC(=O)NC,Percent Effect,50 µM,65.25%
Cc1nnc(CNC(=O)Nc2ccc(F)cc2)o1,Percent Effect,50 µM,-6.078%
CC(C)(C)NCc1ccc(OCc2ccc3c(c2)OCCO3)cc1.Cl,Percent Effect,10 µM,-4.151%
CC(C)C(CN)N1CCN(C)CC1 (configuration not stated),Percent Effect,50 µM,18.88%
CCN(CC)c1nc(Nc2cccc(C(=O)O)c2)nc2ccccc12,Percent Effect,10 µM,-21.05%
COc1c(C(=O)NCc2cccnc2)nnn1Cc1ccccc1,Percent Effect,10 µM,61.62%
CCN(CC(=O)NC)C(=O)C(C)SC (configuration not stated),Percent Effect,50 µM,23.69%
OC1CN(Cc2ccc(OCc3ccccn3)cc2)C1,Percent Effect,50 µM,-10.4%
Cc1cc(NC(=O)C(C)C)n(-c2nc(C)c(C)c(=O)[nH]2)n1,Percent Effect,10 µM,91.77%
CCC(CC)C(=O)N1C[C@@H](CO)[C@H](N(C)C)C1,Percent Effect,50 µM,16.3%
COc1ccc(C2CCCN2c2ccnc(C)c2Cl)c(OC)c1 (configuration not stated),Percent Effect,10 µM,50.91%
CCCc1cc(=O)[nH]c(-n2nc(-c3cccs3)cc2N)n1,Percent Effect,10 µM,36.6%
Cc1ccc(NC(=O)CN2CCNCC2)c(C)c1,Percent Effect,50 µM,-5.303%
CCOCC(C)OC(=O)c1ccnn1C (configuration not stated),Percent Effect,50 µM,57.1%
CCOc1ccc2ccccc2c1CNCC1CCNCC1.Cl.Cl,Percent Effect,10 µM,68.87%
COCCn1ccnc1CN(C)[C@H]1COC[C@@H]1O,Percent Effect,50 µM,-5.172%
COCC1CN(C(=O)Cc2cccs2)Cc2nnn(C)c21 (configuration not stated),Percent Effect,10 µM,4.219%
CCc1nnsc1C(=O)N1CCc2sccc2C1,Percent Effect,50 µM,-20.28%
Clc1ccccc1C1(c2ccnc(-c3ncccn3)n2)CCNCC1,Percent Effect,10 µM,5.922%
COCc1ccccc1C(=O)N1CCCC(c2cc(C)[nH]n2)C1 (configuration not stated),Percent Effect,10 µM,-0.6285%
CC(C)(C)OC(=O)NCCCOC1CCNCC1,Percent Effect,50 µM,10.6%
O=C1c2ccc(F)cc2C(=O)N1Cc1nnsc1Cl,Percent Effect,50 µM,52.75%
CC(O)CN1CCN(Cc2cccc(C(=O)N(C)C)c2)CC1 (configuration not stated),Percent Effect,10 µM,5.816%
CCOC1CCCN(C(=O)c2ccc(C)[nH]c2=O)C1 (configuration not stated),Percent Effect,50 µM,1.701%
Cc1cc(CNc2ncnc3c2cnn3C)on1,Percent Effect,50 µM,-29.33%
NC(=O)C(Cc1ccccc1)NS(=O)(=O)Cc1ccccc1F (configuration not stated),Percent Effect,10 µM,-5.639%
Cc1cc(C)nc(NC(=O)NC2CCC(O)CC2)c1 (configuration not stated),Percent Effect,50 µM,31.49%
CNC1CCN(c2cc(OC)cc(OC)c2)C1 (configuration not stated),Percent Effect,50 µM,-16.53%
O=C(O)C(F)(F)F.O=S(=O)(C1CC1)N1CCOCC2(CCN(c3ccccn3)C2)C1 (configuration not stated),Percent Effect,10 µM,-7.77%
Cc1ccc(CN(C)C(=O)Cn2cnnn2)o1,Percent Effect,50 µM,88.2%
CCOCCCNC(=O)c1cn(CC)nc1C,Percent Effect,10 µM,0.2391%
CCN(CC)CCNC(=O)c1cnc(C(C)(C)C)s1,Percent Effect,10 µM,0.3139%
CC(C)OCC(O)CN1CCN(C(C)C)CC1 (configuration not stated),Percent Effect,50 µM,-5.583%
N[C@@H]1CCCc2c(F)cc(F)cc21,Percent Effect,50 µM,13.09%
O=C(O)C(F)(F)F.O=C1COC2(CCN(Cc3nccs3)CC2)CN1c1ccccc1,Percent Effect,10 µM,-19.73%
CNc1cc(-c2cccc(OC)c2)[nH]n1,Percent Effect,50 µM,98.42%
CNCC1CCS(=O)(=O)C1 (configuration not stated),Percent Effect,50 µM,7.416%
CCNc1cccc(OC)c1,Percent Effect,50 µM,-5.589%
CC(C)c1cc(NC(=O)c2ccc(C(=O)NC(C)(C)C)cc2)[nH]n1,Percent Effect,10 µM,9.105%
Cc1cc(C(=O)N(C)Cc2cccs2)nc(N2CCOCC2)n1,Percent Effect,10 µM,-10.44%
O=C(CC1CC1)N1CCC2(CC1)CN(c1cccnc1)C(=O)CO2.O=C(O)C(F)(F)F,Percent Effect,10 µM,-21.74%
Cc1ncc(CN2CCOC(c3ccc(-c4cc[nH]n4)cn3)C2)s1 (configuration not stated),Percent Effect,10 µM,-16.2%
NC[C@@H]1CC(=O)N(C2CC2)[C@H]1c1ccncc1,Percent Effect,50 µM,-2.453%
COc1c(CNC2(c3noc(C)n3)CCC2)c(C(C)C)nn1C.Cl,Percent Effect,10 µM,11.38%
CC1CCCN(C(=O)c2cc(O)nc3ccccc23)C1 (configuration not stated),Percent Effect,50 µM,6.15%
COc1ccc(CS(=O)(=O)CC(=O)NCC2CC2)cc1F,Percent Effect,10 µM,4.977%
CCCc1cc(C(=O)NCCC2=CCCCC2)[nH]n1,Percent Effect,10 µM,32.61%
CCCn1ccnc1CNC(=O)CCC(=O)N(C)C,Percent Effect,50 µM,-10.54%
CCC(C)CS(=O)(=O)Nc1ccc(F)c(C(N)=O)c1 (configuration not stated),Percent Effect,50 µM,12.83%
CCN1CCN(S(=O)(=O)c2cnc(NC(C)=O)s2)CC1,Percent Effect,10 µM,-3.243%
Cc1c(C(=O)N2CCCN(S(C)(=O)=O)CC2)cnn1C,Percent Effect,10 µM,-3.056%
O=C(Nc1ccc(Br)cn1)C1CCCNC1 (configuration not stated),Percent Effect,50 µM,56.99%
Cc1nn(C)c2c(NCCCn3cccn3)nc(C(C)C)nc12,Percent Effect,10 µM,10.17%
